GPR151 activ – human GPR151 activation; Q8TDV0; PathHunter beta-arrestin GPR151 cells, luminescence; activation, % at 11.2 µM; actives 1% (n = 650,000); in the data active = activation above about 4.9%;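 note: 0% = median of compound wells and 100% = cells with positive control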
Target sequence (Q8TDV0 whole entry, looked up): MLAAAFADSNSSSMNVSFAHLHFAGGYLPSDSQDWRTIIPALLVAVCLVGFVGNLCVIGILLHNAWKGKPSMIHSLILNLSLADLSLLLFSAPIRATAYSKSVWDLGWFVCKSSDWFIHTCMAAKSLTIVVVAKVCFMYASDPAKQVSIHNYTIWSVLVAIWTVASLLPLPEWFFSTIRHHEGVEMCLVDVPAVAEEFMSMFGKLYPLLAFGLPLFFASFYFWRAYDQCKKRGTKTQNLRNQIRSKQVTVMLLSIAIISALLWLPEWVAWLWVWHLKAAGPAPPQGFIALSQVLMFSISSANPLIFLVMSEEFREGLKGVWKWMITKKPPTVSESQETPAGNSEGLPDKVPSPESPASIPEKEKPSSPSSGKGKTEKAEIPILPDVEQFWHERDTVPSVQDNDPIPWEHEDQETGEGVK
MITF primary – blocks human microphthalmia-associated transcription factor; AID 1259374; inhibition, % at 2.6 µM; O75030; AlphaScreen MITF homodimerization, bead proximity signal; actives 0.91% (n = 650,000); in the data active = inhibition above about 50%;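 note: 0% = vehicle wells with protein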
TEAD-YAP inh – TEAD-YAP interaction inhibition; inhibition, % at 9.12 µM; HEK-TIYL cells, TEAD-Gal4/YAP UAS-luciferase luminescence; actives 1.4% (n = 640,000); in the data active = inhibition above about 32%;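 note: 0% = median of test compound wells and 100% = reference inhibitor wells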
FBW7 act – activators of human E3 ligase FBW7 | actives 0.13% (n = 650,000) | normalized activity (activation), % at 26.1 µM | AID 1259310 | AlphaScreen FBW7–phospho-cyclin E peptide binding, activator screen; in the data active = normalized activity above about 1.9%;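 note: purified mutant Fbw7 with reduced substrate affinity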
The depositor's hits bear a star. Rows were chosen to be rich in hits. Some 3.5% of all compounds tested hit in one or more screens of this group.

For CCOc1ccc(CN(CCc2ccc3c(c2)OCO3)Cc2cc(OC)c(OC)cc2OC)cc1 the results were GPR151 activ -0.1, MITF primary 45.1, TEAD-YAP inh -2.5 and FBW7 act -0.2.
Screening COc1ccc(C(=O)Cc2ccc(OC)c(OC)c2)c(OC)c1 returned GPR151 activ 3.6, MITF primary -4.8, TEAD-YAP inh -2.1 and FBW7 act 0.2.
O=C(NCCc1ccc(O)cc1)c1ccc2nc(Nc3ccc(-n4ccnc4)cc3)sc2c1 was read as GPR151 activ 1.6, MITF primary 2.3, TEAD-YAP inh 3.1 and FBW7 act 0.1.
`CC(=O)c1ccc(N2CCN(S(=O)(=O)c3ccc4c(c3)CC(C)N4C(C)=O)CC2)cc1` (stereo unspecified) gave GPR151 activ 0.0, MITF primary -7.1, TEAD-YAP inh 41.3* and FBW7 act -0.1.
`COc1ccccc1NC(NC(=O)CC(C)C)C(Cl)(Cl)Cl` (stereo unspecified) gave GPR151 activ 0.2, MITF primary 8.3, TEAD-YAP inh -3.4 and FBW7 act 0.1.
For COc1cccc2sc(N3CCOCC3)nc12 the results were GPR151 activ 0.0, MITF primary 15.7, TEAD-YAP inh -32.9 and FBW7 act 2.0*.
`CCCCCOC(=O)C1=C(C)Nc2nnnn2C1c1cc(Br)ccc1OC` (stereo unspecified) gave GPR151 activ -0.3, MITF primary 0.0, TEAD-YAP inh 7.5 and FBW7 act 0.1.
For c1ccc(-c2nc(NC3CCCCC3)cc(-c3cccnc3)n2)nc1 the results were GPR151 activ -0.6, MITF primary 18.9, TEAD-YAP inh 69.2* and FBW7 act -0.8.
For CC1=C(C(=O)Nc2ccccc2C)C(c2ccc(N(C)C)cc2)N2C(=O)CSC2=N1 (stereo unspecified) the results were GPR151 activ -0.3, MITF primary 21.8, TEAD-YAP inh 11.0 and FBW7 act 0.0.
`N#Cc1ccccc1NC(=O)COC(=O)CSc1nnc(-c2ccc3c(c2)OCO3)o1` gave GPR151 activ -2.5, MITF primary -1.2, TEAD-YAP inh 37.9* and FBW7 act 0.0.
For CCn1c2ccccc2c2cc(NC(=O)c3cc(OC)cc(OC)c3)ccc21 the results were GPR151 activ -1.4, MITF primary 12.8, TEAD-YAP inh 51.9* and FBW7 act -0.1.
`CCOC(=O)c1c(NC(=O)CSc2ccccc2)sc(CC)c1-c1ccccc1` gave GPR151 activ 1.9, MITF primary 70.1*, TEAD-YAP inh -5.2 and FBW7 act 0.1.
For COc1ccc2cc3cc(C(=O)Nc4cc(OC)c(OC)c(OC)c4)oc3nc2c1 the results were GPR151 activ 0.7, MITF primary 7.3, TEAD-YAP inh 57.9* and FBW7 act -0.1.
For CCOC(=O)N1CCN(S(=O)(=O)c2ccc(C(=O)Nc3cccc(Br)c3)cc2)CC1 the results were GPR151 activ 0.9, MITF primary -3.2, TEAD-YAP inh -2.3 and FBW7 act 0.0.
For NNC(=O)c1ccc(Cn2cnc(N)n2)o1 the results were GPR151 activ -0.3, MITF primary 5.1, TEAD-YAP inh 5.2 and FBW7 act 0.0.
Cc1c(Cl)cccc1NC(=O)CS was read as GPR151 activ -0.1, MITF primary -1.5, TEAD-YAP inh 5.5 and FBW7 act -0.1.
`c1ccc2c(c1)COC(CCN1CCN(CCC3OCc4ccccc4CO3)CC1)OC2` gave GPR151 activ -0.3, MITF primary 2.4, TEAD-YAP inh -5.4 and FBW7 act 0.2.
`CCN(CC)c1nc(-c2ccc(C(C)(C)C)cc2)nc2ccccc12` gave GPR151 activ -1.5, MITF primary 4.8, TEAD-YAP inh 57.9* and FBW7 act -0.1.
`NNC(=O)/C(=C/c1cccs1)NC(=O)c1ccccc1` gave GPR151 activ -0.6, MITF primary -0.3, TEAD-YAP inh 46.6* and FBW7 act -0.2.
Cc1ccccc1OCC(=O)Nc1ncc(Cc2ccc(Br)cc2)s1 was read as GPR151 activ 1.9, MITF primary -4.4, TEAD-YAP inh 55.3* and FBW7 act 0.0.
For O=C(c1cc(COc2ccc3ncccc3c2)on1)N1CCCC(O)C1 (stereo unspecified) the results were GPR151 activ 0.2, MITF primary 4.8, TEAD-YAP inh 10.3 and FBW7 act 0.2.
For Cc1ccc(C(=O)N2c3cccc4cccc(c34)S2(=O)=O)cc1 the results were GPR151 activ -0.1, MITF primary -2.8, TEAD-YAP inh 8.1 and FBW7 act -0.2.
O=C(CSc1cn(Cc2ccc(Cl)cc2)c2ccccc12)Nc1nc2ccccc2s1 was read as GPR151 activ -0.2, MITF primary 5.5, TEAD-YAP inh -17.4 and FBW7 act -0.1.
`CCOC(=O)C1CCCN(CCC(=O)Nc2ccccc2)C1` (stereo unspecified) gave GPR151 activ 1.0, MITF primary 11.2, TEAD-YAP inh 3.9 and FBW7 act 0.1.
For COC(=O)c1cc2c(cc1NC(=O)c1cccc3c1SCCC3=O)OCO2 the results were GPR151 activ -0.3, MITF primary -1.0, TEAD-YAP inh 51.3* and FBW7 act 0.0.
O=C(CNc1cccc(Br)c1)N/N=C\c1ccco1 was read as GPR151 activ -1.2, MITF primary 4.6, TEAD-YAP inh -13.1 and FBW7 act -0.1.
For C(=N\Nc1ccc2ccccc2n1)/c1cccnc1 the results were GPR151 activ -6.2, MITF primary 3.3, TEAD-YAP inh 75.1* and FBW7 act 0.0.
`O=C(NCC(c1cccnc1)N1CCN(c2ccccc2)CC1)C1CC1` (stereo unspecified) gave GPR151 activ -0.9, MITF primary 4.5, TEAD-YAP inh 2.5 and FBW7 act 0.1.
Screening O=c1c(-c2ccc3c(c2)OCCCO3)coc2cc(O)cc(O)c12 returned GPR151 activ -1.0, MITF primary 6.2, TEAD-YAP inh 66.3* and FBW7 act -0.1.
O=C(N/N=C/c1ccc(F)cc1)c1cc2sccc2[nH]1 was read as GPR151 activ -0.7, MITF primary 17.2, TEAD-YAP inh 48.9* and FBW7 act 0.1.
`Cc1ccc(OCC(=O)Nc2ccc(F)c([N+](=O)[O-])c2)cc1C` gave GPR151 activ 0.5, MITF primary -8.1, TEAD-YAP inh 12.8 and FBW7 act -0.2.
For Nc1cc(=O)[nH]c(S/C=C/c2ccccc2)n1 the results were GPR151 activ -6.2, MITF primary 4.7, TEAD-YAP inh 33.9* and FBW7 act -0.1.
Cc1cc(OCC(O)CNC(C)C)ccc1C(C)C (stereo unspecified) was read as GPR151 activ -0.2, MITF primary -15.9, TEAD-YAP inh 50.7* and FBW7 act 0.0.
O=C(CSc1cnc2ccccc2n1)c1ccc(F)cc1 was read as GPR151 activ -2.4, MITF primary 3.7, TEAD-YAP inh 49.2* and FBW7 act -0.2.

High-throughput results (PubChem)
